# Test results reported in publication PMC7862700, “An all-to-all approach to the identification of sequence-specific readers for epigenetic DNA modifications on cytosine”.
# Legend:
# Assay in all cases: DAPPL (digital affinity profiling via proximity ligation, sequencing); 10 mM Tris-HCl pH 7.5, 50 mM NaCl, 1 mM DTT, 4% glycerol, room temperature, 30 min; GST-TFs on glutathione beads, 16-mer random dsDNA library, 0.1% formaldehyde crosslink after washing; high values mean tight binding
# Details in all cases: protein: recombinant; tags: N-terminal GST; dsDNA, one strand shown
# FLI1 = target: T1, FLI1 (Homo sapiens, UniProt Q01543 1-452)
# T1 sequence: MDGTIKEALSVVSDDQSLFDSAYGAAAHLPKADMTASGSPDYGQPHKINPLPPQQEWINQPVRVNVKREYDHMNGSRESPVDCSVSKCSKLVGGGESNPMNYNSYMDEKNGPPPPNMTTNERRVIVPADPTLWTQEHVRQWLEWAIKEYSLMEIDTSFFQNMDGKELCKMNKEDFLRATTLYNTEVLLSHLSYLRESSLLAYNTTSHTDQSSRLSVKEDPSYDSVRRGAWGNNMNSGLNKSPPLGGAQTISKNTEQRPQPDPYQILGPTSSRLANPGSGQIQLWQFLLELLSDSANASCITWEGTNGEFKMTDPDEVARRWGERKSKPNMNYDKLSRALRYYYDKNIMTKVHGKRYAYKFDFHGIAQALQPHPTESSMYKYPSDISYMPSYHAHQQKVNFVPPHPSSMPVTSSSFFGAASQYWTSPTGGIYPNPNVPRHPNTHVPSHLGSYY
# How it was run: (§1)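 Human transcription factors fused to GST were expressed in yeast, captured on glutathione beads, given DNA barcodes and pooled with a GST-only negative control. Pools were incubated with 200 nmole of a 16-mer random double-stranded DNA library in Tris/NaCl/DTT/glycerol buffer at room temperature for 30 min. They were then washed, crosslinked with 0.1% formaldehyde, proximity-ligated (BsaI/T4 ligase, 1 h, 37 °C), PCR-amplified and sequenced on an Illumina NextSeq500. Binding signal is each 6-mer's read frequency for a factor divided by its frequency for the GST control.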
# ELK1 = target: T2, ELK1 (Homo sapiens, UniProt P19419 1-428)
# T2 sequence: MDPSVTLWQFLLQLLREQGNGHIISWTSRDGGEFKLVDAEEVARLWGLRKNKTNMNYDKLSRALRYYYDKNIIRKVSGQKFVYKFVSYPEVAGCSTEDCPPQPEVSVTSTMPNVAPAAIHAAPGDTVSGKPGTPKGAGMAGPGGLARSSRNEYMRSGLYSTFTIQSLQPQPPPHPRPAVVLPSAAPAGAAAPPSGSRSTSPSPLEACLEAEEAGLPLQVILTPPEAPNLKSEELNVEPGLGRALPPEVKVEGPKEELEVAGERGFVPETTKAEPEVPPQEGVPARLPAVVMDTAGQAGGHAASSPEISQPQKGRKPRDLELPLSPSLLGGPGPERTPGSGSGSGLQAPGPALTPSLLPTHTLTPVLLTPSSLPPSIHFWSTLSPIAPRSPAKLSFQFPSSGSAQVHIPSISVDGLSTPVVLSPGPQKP
# How it was run: as §1
# GABPA = target: T3, GABPA (Homo sapiens, UniProt Q06546 1-454)
# T3 sequence: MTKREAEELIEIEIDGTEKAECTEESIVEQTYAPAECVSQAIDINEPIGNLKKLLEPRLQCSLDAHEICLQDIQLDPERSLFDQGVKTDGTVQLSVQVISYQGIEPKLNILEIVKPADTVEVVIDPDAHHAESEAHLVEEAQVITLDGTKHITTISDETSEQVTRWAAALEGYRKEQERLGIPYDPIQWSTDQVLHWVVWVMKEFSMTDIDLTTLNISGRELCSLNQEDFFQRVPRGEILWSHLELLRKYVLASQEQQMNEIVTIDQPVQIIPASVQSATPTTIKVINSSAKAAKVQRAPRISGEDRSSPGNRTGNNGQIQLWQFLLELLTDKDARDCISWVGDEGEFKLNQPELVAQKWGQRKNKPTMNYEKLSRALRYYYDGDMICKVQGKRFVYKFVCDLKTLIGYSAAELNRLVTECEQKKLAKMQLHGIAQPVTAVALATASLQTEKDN
# How it was run: as §1
# ERG = target: T4, ERG (Homo sapiens, UniProt P11308 1-479)
# T4 sequence: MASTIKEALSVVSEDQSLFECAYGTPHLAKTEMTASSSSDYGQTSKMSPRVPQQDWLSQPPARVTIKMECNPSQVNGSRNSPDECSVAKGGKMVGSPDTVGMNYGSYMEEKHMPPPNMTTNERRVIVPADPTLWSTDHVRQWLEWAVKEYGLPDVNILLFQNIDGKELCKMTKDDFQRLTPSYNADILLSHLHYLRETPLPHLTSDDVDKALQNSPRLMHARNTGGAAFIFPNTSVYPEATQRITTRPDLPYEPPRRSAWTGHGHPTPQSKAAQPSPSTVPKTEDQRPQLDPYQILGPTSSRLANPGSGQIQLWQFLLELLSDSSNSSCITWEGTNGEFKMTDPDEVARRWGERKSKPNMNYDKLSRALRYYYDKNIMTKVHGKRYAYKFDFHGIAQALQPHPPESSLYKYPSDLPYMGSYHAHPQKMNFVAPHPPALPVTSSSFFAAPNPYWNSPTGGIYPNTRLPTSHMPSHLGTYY
# How it was run: as §1
# ELF1 = ELF1 (Homo sapiens, UniProt P32519 1-619)
# How it was run: as §1
# EHF = target: T5, EHF (Homo sapiens, UniProt Q9NZC4 1-300)
# T5 sequence: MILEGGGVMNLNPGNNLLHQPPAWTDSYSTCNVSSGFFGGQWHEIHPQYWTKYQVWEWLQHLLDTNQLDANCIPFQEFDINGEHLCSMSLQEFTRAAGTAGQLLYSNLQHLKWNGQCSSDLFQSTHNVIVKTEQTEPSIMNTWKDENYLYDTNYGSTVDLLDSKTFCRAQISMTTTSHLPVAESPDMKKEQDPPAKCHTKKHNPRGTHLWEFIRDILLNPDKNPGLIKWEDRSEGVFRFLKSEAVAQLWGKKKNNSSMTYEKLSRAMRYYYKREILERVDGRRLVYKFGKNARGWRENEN
# How it was run: as §1
# SPI1 = SPI1 (Homo sapiens, UniProt P17947 1-270)
# How it was run: as §1
# SPIB = SPIB (Homo sapiens, UniProt Q01892 1-262)
# How it was run: as §1
# ELK3 = target: T6, ELK3 (Homo sapiens, UniProt P41970 1-407)
# T6 sequence: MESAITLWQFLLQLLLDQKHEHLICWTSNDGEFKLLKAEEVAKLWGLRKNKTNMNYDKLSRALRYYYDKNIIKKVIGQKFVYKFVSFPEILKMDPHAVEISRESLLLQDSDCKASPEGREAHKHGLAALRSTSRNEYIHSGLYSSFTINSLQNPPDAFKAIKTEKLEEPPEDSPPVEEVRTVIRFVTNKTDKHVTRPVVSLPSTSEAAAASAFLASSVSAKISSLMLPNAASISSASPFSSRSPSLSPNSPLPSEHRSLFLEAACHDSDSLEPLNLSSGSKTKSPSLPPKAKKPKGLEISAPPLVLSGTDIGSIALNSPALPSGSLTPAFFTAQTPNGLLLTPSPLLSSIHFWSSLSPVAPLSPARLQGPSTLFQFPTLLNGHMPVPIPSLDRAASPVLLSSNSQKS
# How it was run: as §1
# FEV = target: T7, FEV (Homo sapiens, UniProt Q99581 1-238)
# T7 sequence: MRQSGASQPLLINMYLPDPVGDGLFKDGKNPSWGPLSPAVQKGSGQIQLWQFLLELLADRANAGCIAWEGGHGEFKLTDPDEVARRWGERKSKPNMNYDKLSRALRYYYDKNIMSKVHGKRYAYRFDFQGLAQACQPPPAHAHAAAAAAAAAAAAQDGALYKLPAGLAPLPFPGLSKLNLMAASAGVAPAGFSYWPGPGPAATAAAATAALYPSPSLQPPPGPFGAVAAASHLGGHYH
# How it was run: as §1
# ETV5 = ETV5 (Homo sapiens, UniProt P41161 1-510)
# How it was run: as §1
# SPIC = target: T8, SPIC (Homo sapiens, UniProt Q8N5J4 1-248)
# T8 sequence: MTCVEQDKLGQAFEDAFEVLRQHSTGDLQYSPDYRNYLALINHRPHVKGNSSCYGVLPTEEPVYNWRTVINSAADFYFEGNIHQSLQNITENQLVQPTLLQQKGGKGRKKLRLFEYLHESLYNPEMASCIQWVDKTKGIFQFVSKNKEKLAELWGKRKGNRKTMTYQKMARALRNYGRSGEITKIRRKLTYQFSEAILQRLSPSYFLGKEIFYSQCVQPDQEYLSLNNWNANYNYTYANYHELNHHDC
# How it was run: as §1
# ELF4 = ELF4 (Homo sapiens, UniProt Q99607 1-663)
# How it was run: as §1
# ELK4 = target: T9, ELK4 (Homo sapiens, UniProt P28324-2 1-405)
# T9 sequence: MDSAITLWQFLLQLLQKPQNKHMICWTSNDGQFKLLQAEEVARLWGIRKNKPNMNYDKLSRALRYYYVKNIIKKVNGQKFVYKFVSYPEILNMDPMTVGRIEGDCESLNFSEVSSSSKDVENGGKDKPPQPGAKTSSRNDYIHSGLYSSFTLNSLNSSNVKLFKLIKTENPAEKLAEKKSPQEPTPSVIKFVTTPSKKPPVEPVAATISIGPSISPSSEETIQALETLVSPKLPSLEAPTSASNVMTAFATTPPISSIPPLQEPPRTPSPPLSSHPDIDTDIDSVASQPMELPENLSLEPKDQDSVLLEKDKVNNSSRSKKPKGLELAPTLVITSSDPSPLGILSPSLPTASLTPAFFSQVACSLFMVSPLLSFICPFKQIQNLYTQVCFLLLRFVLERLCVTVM
# How it was run: as §1
# ETV2 = target: T10, ETV2 (Homo sapiens, UniProt O00321 1-342)
# T10 sequence: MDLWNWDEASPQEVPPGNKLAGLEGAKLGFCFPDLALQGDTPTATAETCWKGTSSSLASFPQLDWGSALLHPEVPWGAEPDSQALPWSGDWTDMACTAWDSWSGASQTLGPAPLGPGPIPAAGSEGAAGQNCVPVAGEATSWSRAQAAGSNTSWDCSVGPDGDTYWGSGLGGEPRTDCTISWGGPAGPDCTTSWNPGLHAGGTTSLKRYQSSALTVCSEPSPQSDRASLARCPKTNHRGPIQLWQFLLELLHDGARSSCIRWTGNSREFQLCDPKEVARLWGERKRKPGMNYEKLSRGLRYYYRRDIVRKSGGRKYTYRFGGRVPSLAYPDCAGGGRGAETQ
# How it was run: as §1
# ELF3 = target: T11, ELF3 (Homo sapiens, UniProt P78545 1-371)
# T11 sequence: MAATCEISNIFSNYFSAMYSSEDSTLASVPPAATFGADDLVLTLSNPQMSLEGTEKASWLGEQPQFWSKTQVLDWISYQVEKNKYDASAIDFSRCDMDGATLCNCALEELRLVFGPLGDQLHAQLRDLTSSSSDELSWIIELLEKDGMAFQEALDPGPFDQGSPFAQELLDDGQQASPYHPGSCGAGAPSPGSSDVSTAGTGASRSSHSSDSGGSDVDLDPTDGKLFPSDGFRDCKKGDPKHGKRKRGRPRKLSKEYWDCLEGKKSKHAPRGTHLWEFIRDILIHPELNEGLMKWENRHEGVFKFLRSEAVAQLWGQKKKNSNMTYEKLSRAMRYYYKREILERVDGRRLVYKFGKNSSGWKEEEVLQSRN
# How it was run: as §1
# ETV1 = ETV1 (Homo sapiens, UniProt P50549 1-477)
# How it was run: as §1
# ELF1, sequence (P32519 whole entry): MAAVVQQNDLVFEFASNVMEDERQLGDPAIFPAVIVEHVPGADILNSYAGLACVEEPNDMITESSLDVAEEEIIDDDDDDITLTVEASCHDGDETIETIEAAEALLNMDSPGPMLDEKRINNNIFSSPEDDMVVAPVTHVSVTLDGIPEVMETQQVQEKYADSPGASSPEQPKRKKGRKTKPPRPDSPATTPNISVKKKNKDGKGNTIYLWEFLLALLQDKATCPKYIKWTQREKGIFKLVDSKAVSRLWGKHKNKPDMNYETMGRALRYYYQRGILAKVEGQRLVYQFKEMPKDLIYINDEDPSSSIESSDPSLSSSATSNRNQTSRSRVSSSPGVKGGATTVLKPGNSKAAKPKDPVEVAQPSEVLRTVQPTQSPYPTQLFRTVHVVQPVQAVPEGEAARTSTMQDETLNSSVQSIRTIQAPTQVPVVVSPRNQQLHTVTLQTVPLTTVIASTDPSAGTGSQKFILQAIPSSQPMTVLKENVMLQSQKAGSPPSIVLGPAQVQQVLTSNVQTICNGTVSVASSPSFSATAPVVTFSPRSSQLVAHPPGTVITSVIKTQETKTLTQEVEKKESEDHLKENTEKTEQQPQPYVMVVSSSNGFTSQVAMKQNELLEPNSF
# ELF4, sequence (Q99607 whole entry): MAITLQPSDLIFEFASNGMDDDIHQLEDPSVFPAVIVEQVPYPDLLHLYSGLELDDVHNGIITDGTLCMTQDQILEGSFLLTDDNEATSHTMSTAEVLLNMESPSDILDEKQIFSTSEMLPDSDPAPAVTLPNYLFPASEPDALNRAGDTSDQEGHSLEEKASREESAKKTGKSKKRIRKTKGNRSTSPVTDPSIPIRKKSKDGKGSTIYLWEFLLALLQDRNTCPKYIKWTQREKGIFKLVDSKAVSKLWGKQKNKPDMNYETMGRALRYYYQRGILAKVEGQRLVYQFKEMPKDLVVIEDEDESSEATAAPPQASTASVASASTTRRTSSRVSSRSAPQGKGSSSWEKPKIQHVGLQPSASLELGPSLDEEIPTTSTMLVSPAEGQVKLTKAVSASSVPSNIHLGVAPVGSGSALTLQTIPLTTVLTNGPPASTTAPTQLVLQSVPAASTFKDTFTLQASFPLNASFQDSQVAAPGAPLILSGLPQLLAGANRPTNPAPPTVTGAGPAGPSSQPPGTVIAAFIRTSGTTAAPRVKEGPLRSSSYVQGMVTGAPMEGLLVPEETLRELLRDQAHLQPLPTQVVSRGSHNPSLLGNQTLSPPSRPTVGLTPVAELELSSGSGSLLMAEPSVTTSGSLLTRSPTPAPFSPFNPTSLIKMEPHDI
# SPIB, sequence (Q01892 whole entry): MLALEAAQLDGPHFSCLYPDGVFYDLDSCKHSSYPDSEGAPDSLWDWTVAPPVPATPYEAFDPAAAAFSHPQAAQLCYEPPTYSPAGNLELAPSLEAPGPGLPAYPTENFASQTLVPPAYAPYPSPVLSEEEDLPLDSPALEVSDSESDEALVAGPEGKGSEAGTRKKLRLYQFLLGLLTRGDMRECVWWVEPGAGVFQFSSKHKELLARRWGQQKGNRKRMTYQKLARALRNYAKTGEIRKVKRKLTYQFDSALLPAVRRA
# ETV1, sequence (P50549 whole entry): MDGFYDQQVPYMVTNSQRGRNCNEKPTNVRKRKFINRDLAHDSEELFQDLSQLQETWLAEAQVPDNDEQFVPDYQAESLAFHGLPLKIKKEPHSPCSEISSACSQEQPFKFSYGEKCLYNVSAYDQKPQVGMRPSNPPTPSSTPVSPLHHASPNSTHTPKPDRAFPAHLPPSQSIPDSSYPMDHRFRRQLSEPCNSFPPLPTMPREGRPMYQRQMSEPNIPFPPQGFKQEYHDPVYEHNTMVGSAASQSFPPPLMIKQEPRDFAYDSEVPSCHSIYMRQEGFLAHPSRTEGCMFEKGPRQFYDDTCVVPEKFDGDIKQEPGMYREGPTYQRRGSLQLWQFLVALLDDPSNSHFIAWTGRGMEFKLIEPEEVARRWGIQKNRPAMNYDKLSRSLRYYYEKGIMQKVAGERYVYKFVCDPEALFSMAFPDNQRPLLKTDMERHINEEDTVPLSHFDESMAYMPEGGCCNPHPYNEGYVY
# ETV5, sequence (P41161 whole entry): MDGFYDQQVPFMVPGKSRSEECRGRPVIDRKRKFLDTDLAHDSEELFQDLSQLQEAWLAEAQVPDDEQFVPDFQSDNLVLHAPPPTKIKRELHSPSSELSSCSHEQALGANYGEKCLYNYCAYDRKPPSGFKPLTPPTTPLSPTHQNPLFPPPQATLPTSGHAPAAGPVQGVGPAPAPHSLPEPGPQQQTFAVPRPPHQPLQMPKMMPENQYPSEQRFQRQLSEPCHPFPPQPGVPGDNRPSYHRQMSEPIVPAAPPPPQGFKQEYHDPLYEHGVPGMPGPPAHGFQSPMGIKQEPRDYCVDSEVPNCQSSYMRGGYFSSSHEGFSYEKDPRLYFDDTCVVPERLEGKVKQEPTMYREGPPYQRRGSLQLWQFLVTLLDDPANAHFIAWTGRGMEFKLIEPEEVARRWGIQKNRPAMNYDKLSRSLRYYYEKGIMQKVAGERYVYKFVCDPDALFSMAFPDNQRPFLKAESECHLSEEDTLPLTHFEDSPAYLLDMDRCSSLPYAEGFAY
sequence,measurement,setting,value
GTATCA,binding signal,FLI1,"1.14 fold enrichment (6-mer frequency, TF over GST control)"
same,binding signal,ELK1,"1.07 fold enrichment (6-mer frequency, TF over GST control)"
same,binding signal,GABPA,"1.18 fold enrichment (6-mer frequency, TF over GST control)"
same,binding signal,ERG,"1.05 fold enrichment (6-mer frequency, TF over GST control)"
same,binding signal,ELF1,"1.05 fold enrichment (6-mer frequency, TF over GST control)"
same,binding signal,EHF,"1.1 fold enrichment (6-mer frequency, TF over GST control)"
same,binding signal,SPI1,"1.06 fold enrichment (6-mer frequency, TF over GST control)"
same,binding signal,SPIB,"1.02 fold enrichment (6-mer frequency, TF over GST control)"
same,binding signal,ELK3,"1.1 fold enrichment (6-mer frequency, TF over GST control)"
same,binding signal,FEV,"1.04 fold enrichment (6-mer frequency, TF over GST control)"
same,binding signal,ETV5,"1.01 fold enrichment (6-mer frequency, TF over GST control)"
same,binding signal,SPIC,"1.03 fold enrichment (6-mer frequency, TF over GST control)"
same,binding signal,ELF4,"1.05 fold enrichment (6-mer frequency, TF over GST control)"
same,binding signal,ELK4,"1.12 fold enrichment (6-mer frequency, TF over GST control)"
same,binding signal,ETV2,"1.12 fold enrichment (6-mer frequency, TF over GST control)"
same,binding signal,ELF3,"1.17 fold enrichment (6-mer frequency, TF over GST control)"
same,binding signal,ETV1,"1.05 fold enrichment (6-mer frequency, TF over GST control)"
